Measured values taken from ChEMBL document CHEMBL4513216, “Probing the Open Global Health Chemical Diversity Library for Multistage-Active Starting Points for Next-Generation Antimalarials” (ACS Infect Dis, 2020).
Screen size: about 65,000 compounds; about 2,100 (3.2%) showed an effect of 50% or more. The median lay at about -52%. This is one part of a sample in which strong results are shown more often than they occur.

Each compound was assayed on Plasmodium falciparum (assay: Screen against P. falciparum Asexual Blood Stage (ABS), at 5uM). Settings: tested at 5 uM.
Assay type: functional, Dd2

Row | Compound | INHIBITION
1 | COc1ccc2c(c1)C1(CCNCC1)CC2NC1CC1 (stereo unspecified) | 0.674%
2 | CN1Cc2ccccc2NC(=O)C12CCNC2 (stereo unspecified) | -33.4%
3 | O=c1[nH]cnc2[nH]c(N3CCNCC3)nc12 | -168%
4 | CC(C)(C)c1cn(C[C@H]2CC3CCN2C[C@@H]3C(=O)N2CCOCC2)nn1 (stereo partly specified) | -111%
5 | Cc1nocc1C(=O)N1CCOC2(COCCN(CC3CC3)C2)C1 (stereo unspecified) | -103%
6 | O[C@]12CCNC[C@H]1CN(c1ncccc1Cl)CC2 | -135%
7 | CN1CC[C@@H]2OC[C@H](C(=O)N(C)Cc3ccccn3)C[C@@H]2C1 | -138%
8 | O=C(NC1CC1)[C@H]1CN(Cc2ccccc2)C[C@@H]1C(=O)c1ccccc1 | -154%
9 | Cc1ncc(CN2CCN(C(=O)N(C)C)[C@@H]3CS(=O)(=O)C[C@@H]32)cn1 | -106%
10 | COCCN1C[C@@H](C)[C@@]2(COCCN(C(=O)c3ccno3)C2)C1 | -103%
11 | CNc1ncc(CN(C)c2ncnc3onc(C)c23)cn1 | -3.41%
12 | CN(C)[C@@H]1CCN(C(=O)Cc2ccc(F)cc2)[C@H]1Cc1cnn(C)c1 | -2.98%
13 | CN1CCC(N(C)c2ccccc2CNCc2ccco2)CC1 | 85.9%
14 | Fc1ccc2[nH]c3c(c2c1)CCN1C(c2ccccn2)N2CCC31CC2 (stereo unspecified) | 81.2%
15 | Cc1cc(CN2C[C@@H]3CCCO[C@@H]3[C@H](N(C)C(C)C)C2)no1 | -18.2%
16 | Cc1cccc(CN2CCCCC23CCNC3)n1 (stereo unspecified) | 25.4%

Row | Compound | INHIBITION
17 | CC(C)N1CCN(C)C2(CCN(C(=O)c3ccnnc3)CC2)C1=O | -37.3%
18 | Cc1ccc(N2C[C@@H]3OCCN(Cc4c(C)noc4C)[C@@H]3C2)nn1 | 6.3%
19 | O=C1Nc2ccccc2CC12CCCN2Cc1ccccn1 (stereo unspecified) | -60.5%
20 | O=C1CCCN1CCN1CC=C(c2cnn(C3CCS(=O)(=O)C3)c2)CC1 (stereo unspecified) | -88.6%
21 | CCc1noc(C(C)N2CCN(CC)CC2)n1 (stereo unspecified) | -70%
22 | COc1ccnc(N2C[C@H]3CC[C@@H](C2)N(CC2CC2)C3)n1 | 4.16%
23 | CC(c1ccccc1F)N1CCN(C(=O)Cc2ccncc2)CC1 (stereo unspecified) | -41.8%
24 | Fc1cnc(N2CCN3C[C@H](Oc4cncnc4)C[C@H]3C2)nc1 | -74.8%
25 | Cc1cnc(Nc2cccc(C3CCCN3Cc3cn(C)nc3C)n2)s1 (stereo unspecified) | 89.8%
26 | CCN(CC)C(=O)C1CCC2(CCNCC2)O1 (stereo unspecified) | -55.8%
27 | COc1cccc([C@@H]2CCN(Cc3c[nH]c(C)n3)C[C@H]2O)c1 | -35.2%
28 | COCCN1C[C@@H]2[C@@H](OC)CCN(C(=O)Cc3ccsc3)[C@@H]2C1 | 19.2%
29 | Cc1ccc2[nH]c([C@H]3CCN(CC4CCCCC4)C3)nc2c1 | 74.7%
30 | Fc1ccccc1Cn1c(C2CCNCC2)cc2cccnc21 | 88.7%
31 | c1cncc(C(Cn2cnnc2)N2CCOCC2)c1 (stereo unspecified) | -88.3%
